Inconclusive results are not listed. Entries that show only a call come without a potency. A number with no mark means an inactive call. Activity calls are given as the source filed them. Calls follow the shape of the dose curve; as a rule, active = well fitted activation curve with a large enough effect in the signal ratio in the repeat runs (not every such curve was filed as active); inconclusive = weak or mixed curves, or effect the other way; inactive = flat fitted curve, though single readings scatter; the % refers to the signal ratio.
Target: Estrogen receptor beta (Homo sapiens) (UniProt Q92731)
Sequence (Q92731 whole entry, looked up): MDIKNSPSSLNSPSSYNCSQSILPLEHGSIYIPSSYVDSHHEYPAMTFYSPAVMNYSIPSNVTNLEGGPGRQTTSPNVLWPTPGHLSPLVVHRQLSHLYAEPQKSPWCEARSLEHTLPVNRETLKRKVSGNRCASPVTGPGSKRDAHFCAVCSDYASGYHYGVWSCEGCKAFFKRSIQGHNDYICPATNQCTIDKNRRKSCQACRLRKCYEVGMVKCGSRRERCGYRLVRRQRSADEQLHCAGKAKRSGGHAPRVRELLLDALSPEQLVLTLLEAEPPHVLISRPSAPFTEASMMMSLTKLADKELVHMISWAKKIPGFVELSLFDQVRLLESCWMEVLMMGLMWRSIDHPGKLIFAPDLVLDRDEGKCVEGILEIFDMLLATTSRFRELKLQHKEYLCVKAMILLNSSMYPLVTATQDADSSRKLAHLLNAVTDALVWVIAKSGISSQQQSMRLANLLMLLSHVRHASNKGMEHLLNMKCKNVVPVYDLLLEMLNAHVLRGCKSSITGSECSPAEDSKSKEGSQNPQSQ
Test: qHTS assay to identify small molecule agonists of the estrogen receptor beta (ER-beta) signaling pathway (AID 1259377)
Settings: ER-beta-UAS-bla HEK293T, beta-lactamase FRET ratio, 16 h; series mostly up to 92.4 µM
Excerpt: U.S. Tox21 Program National Center for Advancing Translational Sciences [NCATS] NIH Chemical Genomics Center [NCGC] U.S. Environmental Protection Agency [EPA] National Institutes of Environmental Health Sciences [NIEHS] National Toxicology Program [NTP] U.S. Food and Drug Administration [FDA] Tox21 Assay Overview: Estrogen receptor (ER), a nuclear hormone receptor, plays an important role in development, metabolic homeostasis and reproduction. Two subtypes of ER, ER-alpha and ER-beta, have similar expression patterns with some uniqueness in both types. Endocrine disrupting chemicals (EDCs) and their interactions with steroid hormone receptors like ER causes disruption of normal endocrine function. To identify the compounds that activate ER signaling, an ER beta-UAS-bla GripTite cell line (Life technologies, Madison, WI, USA) containing a beta-lactamase reporter gene under the control of an Upstream Activator Sequence (UAS) was used to screen Tox21 10K compound library.
Tox21 Assay Protocol Summary: ER-beta-UAS-bla HEK293T cells were dispensed at 2,000 cells/5 uL of assay medium containing 2% charcoal stripped FBS per well into black wall/clear-bottom 1536-well plates using a Multidrop Combi (ThermoFisher Scientific, Waltham, MA) dispenser. After the assay plates were incubated at a 37C and 5% CO2 for 6 hr, 23 nL of compounds dissolved in DMSO, positive controls or DMSO only was transferred to the assay plate by a Pintool station (Kalypsys, San Diego, CA). The plates were incubated at 37C and 5% CO2 for 16 hr. Then 1 uL of LiveBLAzerTM B/G FRET substrate was added using a BioRAPTR FRD (Flying Reagent Dispenser, Aurora Discovery, San Diego, CA). After the plates were incubated at room temperature for 2 hours, fluorescence intensity was measured by an Envision plate reader (PerkinElmer, Shelton, CT).
Potency is read from the fitted curve at half-maximal effect.

SMILES	Potency	activation
CC(=O)c1ccc2c(c1)N(CCCN(C)C)c1ccccc1S2	inactive	
C=C1[C@H]2CC[C@@H]3[C@H]2C(C)(C)CCC[C@]13C	inactive	
CCN(CC)c1ccc2c(-c3ccccc3C(=O)O)c3ccc(=[N+](CC)CC)cc-3oc2c1	inactive	
COc1cc(C(=O)OCCCN2CCCN(CCCOC(=O)c3cc(OC)c(OC)c(OC)c3)CC2)cc(OC)c1OC	inactive	
C/C=C/C(=O)CC		-1.08% [at 19 µM]
C[N+](C)(C)CCOC(=O)CCC(=O)OCC[N+](C)(C)C	inactive	
Clc1ccc(Cn2c(CN3CCCC3)nc3ccccc32)cc1	inactive	
Nc1cc(C(=O)O)c(O)c(S(=O)(=O)O)c1	inactive	
CC(C)Nc1ccc(NC(C)C)c2c1C(=O)c1ccccc1C2=O	inactive	
CCCCCCCCCc1ccc(OCCOCCO)cc1	inactive	
c1ccc(CNCCNCc2ccccc2)cc1	inactive	
Nc1cccc(S(=O)(=O)c2cccc(N)c2)c1	inactive	
S=C([S-])NCCNC(=S)[S-].[Mn+2]	inactive	
CCCCCCCCCOS(=O)(=O)O	inactive	
CCCCO	inactive	
COc1ccc(C(=O)c2ccc(OC)cc2O)c(O)c1	48.9 µM (active)	
COc1cc(Cl)ccc1Oc1ccc(Cl)cc1Cl	inactive	
O=[N+]([O-])c1cccc(S(=O)(=O)O)c1	inactive	
CCCCC	inactive	
CN1CCN(C(c2ccccc2)c2ccccc2)CC1	inactive	

SMILES	Potency	activation
O=C(O)c1ccc(S(=O)(=O)O)cc1C(=O)O	inactive	
CC(C)(COC(=O)c1ccccc1)COC(=O)c1ccccc1	inactive	
C[C@@H]1C[C@H]2O[C@@]3(O[C@@H]2C(C)(C)O)[C@H](O)[C@@]2(C)[C@@H]4CC[C@H]5C(C)(C)[C@@H](O[C@@H]6OC[C@@H](O)[C@H](O)[C@H]6O)CC[C@@]56C[C@@]46CC[C@]2(C)[C@@H]13	inactive	
C=CC(=O)OCCOc1ccccc1	inactive	
COc1ccc(C(=O)N2CCN(CC(=O)N3CCOCC3)CC2)cc1	inactive	
COS(=O)(=O)C(F)(F)F	inactive	
NCc1ccccc1Sc1ccccc1CO	inactive	
Nc1ncn([C@H]2C[C@H](O)[C@@H](CO)O2)c(=O)n1	inactive	
O=C1C(O)=C(O)C(=O)C(O)=C1O	inactive	
C[C@H](CCC(=O)O)[C@H]1CC[C@H]2[C@@H]3CC[C@@H]4C[C@H](O)CC[C@]4(C)[C@H]3C[C@H](O)[C@]12C	inactive	
CCO[Si](CCCCl)(OCC)OCC	inactive	
CC(C)(CO)[N+](=O)[O-]	inactive	
O[C@@H](COc1cccc2ncccc12)CN1CCN(C2c3ccccc3[C@@H]3[C@H](c4ccccc42)C3(F)F)CC1 (stereo not given in full)	inactive	
CCCCNc1ccc(C(=O)OCCOCCOCCOCCOCCOCCOCCOCCOCCOC)cc1	inactive	
CCCCC(CC)COC(=O)COc1ccc(Cl)cc1Cl (stereo not given)	inactive	
Cn1c(=O)cc(Oc2ccc(F)cc2F)c2cnc(NCC(C)(C)O)nc21	inactive	
COc1cccc(N(C)C(=S)Oc2ccc3c(c2)CCCC3)n1	inactive	
CCC(C)(C)CC	inactive	
O=[N+]([O-])c1ccc2[nH]ncc2c1	inactive	
COc1ccc(-c2nc3ccc(C4=NNC(=O)CC4C)cc3[nH]2)cc1 (stereo not given)	inactive	

— PubChem BioAssay (Tox21)
